The campaign covered roughly 69,000 compounds. About 8,600 (12%) showed an effect of 50% or more. The sample holds strong results, similar compounds and a random draw of the others, so the mix is not that of the screen.

This assay has as its system Plasmodium berghei. Put plainly: Screen against P. berghei liver stage (PbLuc), transformed with Luciferase, at 10uM. The format is functional, HepG2. To be noted: tested at 10 uM.
For `Cn1ccc(C(=O)N2CCOC(c3ccccn3)C2)cc1=O` (stereo not drawn), the INHIBITION is -5.71%.

`Cc1cnc(C)c(N2CCN(CCCc3ccncc3)CC2)n1`: the INHIBITION was 76%.

In the case of `N[C@@H]1CCCN(C(=O)Cc2c[nH]c3ccccc23)[C@H]1c1ccccc1F`, the INHIBITION amounted to 32.5%.

For the molecule `CN(C)C(=O)C1CN(Cc2cccs2)CCN(S(C)(=O)=O)C1` (stereo not drawn), the INHIBITION is 32.8%.

Take `Cn1cccc1C(=O)N1CC[C@H]2C[C@@H](c3ccncn3)O[C@@H]2C1`: the INHIBITION stood at 41.5%.

With `CNC(=O)c1ccc(OC)c(NCc2noc(-c3cccs3)n2)c1`, the INHIBITION was 10%.

Turning to `CCc1nc(C(=O)N2CCCCC2)nn1-c1ccccc1Cl`, the INHIBITION is recorded as 12.7%.

Regarding `CC(=O)c1c(F)cccc1NCC(O)C(C)(C)C` (stereo not drawn), the INHIBITION is reported as 30.5%.

As to `COC(=O)c1ccc(N2CCN(C(=O)c3cnc(C)cn3)C(C)C2)cc1` (stereo not drawn), the INHIBITION is listed as 66.7%.

In the case of `O=C(Nc1ccc2c(c1)OCO2)Nc1cnn(C2CCOCC2)c1`, the INHIBITION amounted to 36.5%.

`Cc1cc(Br)cnc1N(C)CC1CCOC1` (stereo not drawn): the INHIBITION is reported as 23.6%.

For `CCCS(=O)(=O)N1CCC(NC(=O)c2ccc(Cl)s2)CC1`, the INHIBITION was determined as 21%.

Turning to `Cc1ccc(C(=O)N2CCO[C@H]3[C@@H](OCc4ccccn4)CC[C@@H]32)o1`, the INHIBITION is reported as 3.47%.

For `Cn1nccc1CCC(=O)NC1CCCN(c2ccccn2)C1` (stereo not drawn), the INHIBITION stood at 25.05%.

In the case of `Cc1cccc(CNC(=O)NCC2CCN(Cc3ncc[nH]3)C2)c1` (stereo not drawn), the INHIBITION came out at 4.68%.

In the case of `CC(C)CCNC(=O)c1ccc(-n2cnc3ccccc3c2=O)cc1`, the INHIBITION is on record as 26.8%.

As to `CN1C[C@H](c2ccccc2)[C@H]2CN(C(=O)Cc3cccc(O)c3)CC[C@H]21`, the INHIBITION was found to be 43.7%.

As to `CCN(c1ccsc1C(=O)N1CCSCC1)S(=O)(=O)c1ccccc1`, the INHIBITION is given as -27.5%.

As for `Cc1noc(C2CCC3(CCN(C(=O)c4cc(C5CC5)on4)CC3)O2)n1` (stereo not drawn), the INHIBITION is given as 7.53%.

Regarding `CCc1nc(C2CCCN(C(=O)c3ccc(OC)cc3)C2)no1` (stereo not drawn), the INHIBITION is recorded as -31.8%.

As for `Cc1ccc(C(N)c2cccs2)cc1` (stereo not drawn), the INHIBITION is 61.5%.

For the molecule `COc1ccc(C2=Nn3c(CN)nnc3-c3ccccc3C2)cc1`, the INHIBITION is on record as 64%.

For the molecule `O=C(NCCNc1ncccn1)C1CCCC1`, the INHIBITION came to 26.4%.

For `O=C(CN1CCCC(O)C1)NC(=O)NCc1cccs1` (stereo not drawn), the INHIBITION is given as 43.4%.

Consider `CC1CCCCN1c1nc2c(c(=O)[nH]1)CCN(Cc1ccccc1O)C2` (stereo not drawn), for which the INHIBITION is reported as 23.4%.

With `Cc1cc(C)n(CCC(=O)N2CCC(Nc3cccnn3)CC2)n1`, the INHIBITION is listed as -16.75%.

With `CCC=C(C)C(=O)NCc1ccnc(OC2CCOCC2)c1`, the INHIBITION was found to be 56%.

As for `Cc1cccc(S(=O)(=O)N2CSCC2C(=O)NCC2CC2)c1` (stereo not drawn), the INHIBITION is on record as -14.3%.

As to `Cc1cc2c(=O)n3c(nc2s1)CCN(Cc1c[nH]cn1)CC3`, the INHIBITION was found to be 23.2%.

On to `CN(C)C(=O)C1CN(Cc2nccs2)CCN(S(C)(=O)=O)C1` (stereo not drawn), for which the INHIBITION is given as 7.52%.

Turning to `CCC(NC(=O)CCCNC(=O)OC)c1cc(F)ccc1F` (stereo not drawn), the INHIBITION was -13.6%.

`O=C(c1cccs1)N1C[C@H]2CCC[C@@]2(COCC2CCOCC2)C1`: the INHIBITION is listed as 77.7%.

Take `CCc1nc(C)c(C(=O)NCCn2nc3ccccn3c2=O)s1`: the INHIBITION is reported as -11%.

`CC(C)CN(c1cn[nH]c1)S(=O)(=O)c1cccc(C#N)c1`: the INHIBITION worked out at 10.8%.

In the case of `O=C(c1cccnc1)N1CCc2ncnc(N3CCOCC3)c2CC1`, the INHIBITION was 41.6%.

Take `Cc1cc(C)n(CC(=O)NC(Cc2ccsc2)c2ccccn2)c(=O)n1` (stereo not drawn): the INHIBITION came to 54%.

As to `NCCn1nc(C2CCN(Cc3ccccc3Cl)C2)c2nccnc21` (stereo not drawn), the INHIBITION amounted to -49%.

In the case of `CN(CCCOc1ccccc1)C(=O)c1csc(-c2nnc[nH]2)n1`, the INHIBITION worked out at 53.9%.

Turning to `Cc1nc(CN2CCCC(c3cnccn3)C2)cs1` (stereo not drawn), the INHIBITION was found to be 17.8%.

As for `Cc1nc(C2CCCN2C(=O)c2csc3c2CCCC3)no1` (stereo not drawn), the INHIBITION is given as 15.3%.

Consider `CN1CCC(c2nnc(CN3CCOCC3)n2C)CC1`, for which the INHIBITION is on record as 27.7%.

In the case of `CCc1noc(CNc2cc(F)ccc2OCC2CCCO2)n1` (stereo not drawn), the INHIBITION is 1.81%.

`CCc1nccn1C1CCCN(C(=O)c2ccc(N(C)C)nn2)C1` (stereo not drawn): the INHIBITION is reported as 45.65%.

As for `CN1CCC2(CCN(c3ncc(F)cn3)CC2)C1=O`, the INHIBITION is reported as 30.5%.

`COCCNC(=O)[C@H]1C[C@@H]2CCN(c3ncccn3)C[C@H]2O1`: the INHIBITION turned out to be -56.7%.

Regarding `Cc1cc(C)n2c(CCCNS(=O)(=O)c3cccs3)nnc2n1`, the INHIBITION turned out to be 31.3%.

On to `CC(C)c1nn(C)c(N2CCOCC2)c1CNC(C)c1ccco1` (stereo not drawn), for which the INHIBITION stood at 4.52%.

As to `CCc1nnsc1C(=O)N1CCCN(Cc2ccc(C)cc2)CC1`, the INHIBITION is given as 29.4%.

Turning to `Cc1nc(CN2C(=O)CCC23CCN(Cc2ccco2)CC3)cs1`, the INHIBITION is listed as 3.17%.

Take `CC(C)(O)CN1CCN(C(=O)c2ccc(Cl)c3cccnc23)CC1`: the INHIBITION stood at 36.9%.

Regarding `CCN1CCC2(CCN(Cc3nccs3)CC2)C1=O`, the INHIBITION worked out at -28.8%.

In the case of `COC1COC2(CCN(CC3CCOCC3)CC2)C1` (stereo not drawn), the INHIBITION came to 14%.

For `CCNc1ncc(CN2C[C@@H]3CC[C@H]2CN(C(=O)C2CCC2)C3)cn1`, the INHIBITION is 60.4%.

Consider `COc1ccc(CCN2CC(n3nc(C)cc3C)C2)cc1`, for which the INHIBITION turned out to be -6.61%.

Turning to `O=C(CC1CCc2ccccc21)N1CCC(O)(c2cccnc2)CC1` (stereo not drawn), the INHIBITION is given as 6.83%.

Take `O=C(c1ccccn1)N1CCN(C(c2ccccc2)C(F)(F)F)CC1` (stereo not drawn): the INHIBITION is given as 51.7%.

As to `Fc1cnc(N2CCO[C@H]3[C@H](OCCN4CCCC4)CC[C@@H]32)nc1`, the INHIBITION turned out to be 4.68%.

Take `Cc1cc(NCc2csc(C)n2)no1`: the INHIBITION was 29.4%.

For `Fc1cccc(F)c1Cn1c(C2CCCNC2)cc2cccnc21` (stereo not drawn), the INHIBITION is recorded as 30.74%.

In the case of `Cc1cc(N(C)C)nc(N2CCn3c(nnc3C(C)C)C2)n1`, the INHIBITION turned out to be 52.2%.

For the molecule `O=C(NCc1ccccc1-n1cccn1)N1CCC(N2CCCC2)C1` (stereo not drawn), the INHIBITION came out at 17.4%.

As to `COc1cccc(SCCCn2cnc3c(N)ncnc32)c1`, the INHIBITION is 52.1%.

As for `CCC(O)CN1CCN(C(=O)c2ccc3c(c2)COC3)CC1` (stereo not drawn), the INHIBITION was -9.37%.

Take `CC[C@H]1NCCC[C@]12CCC(=O)N2Cc1ccncc1`: the INHIBITION is listed as 17.4%.

`O=C(Nc1cccnc1)C1Cc2nc(-c3ccsc3)sc2N1CC1CC1` (stereo not drawn): the INHIBITION was 60.9%.

For `Cc1nn(-c2ccc(F)cc2)c2[nH]nc(N)c12`, the INHIBITION was 46.4%.

For the molecule `CC(C)OCc1ccccc1CNC(=O)C(C)(C)C`, the INHIBITION came out at 68.6%.

Consider `CN(CC(C)(C)C)c1ccc(C(=O)NCCCc2ccccn2)cn1`, for which the INHIBITION was -20.6%.

The record behind these values is ChEMBL document CHEMBL4513216, “Probing the Open Global Health Chemical Diversity Library for Multistage-Active Starting Points for Next-Generation Antimalarials” (ACS Infect Dis, 2020).
